Reference: PubChem BioAssay (NCI)
This is part of a sample that, as a whole, favours compounds with a hit. Of some 79,000 tested, about 15% had one in any assay. Active and inactive are the calls of the source. No stated cut-off is given here; in the data, active means growth inhibition above about 70%; inactive means the rest.

Experiments:
[1] = NCI Yeast Anticancer Drug Screen. Data for the rad52 strain (AID 147);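 further: 0% = growth of vehicle-treated control cultures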; details: S. cerevisiae rad52 mutant growth inhibition, active compounds read high
How it was run: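 Here a repair-compromised yeast strain receives each compound; its growth is then quantified and normalised to vehicle-only controls.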

[2] = NCI Yeast Anticancer Drug Screen. Data for the wt1 strain (AID 149);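 further: 0% = growth of vehicle-treated wt1 cultures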; details: S. cerevisiae wt1 strain (SPY 50644) growth inhibition, active compounds read high
How it was run: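 Readout: yeast growth inhibition, normalised to vehicle controls, in the wt1 strain exposed to test compounds.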

[3] = NCI Yeast Anticancer Drug Screen. Data for the rad50EPP+ strain (AID 151);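 further: 0% = growth of vehicle-treated control cultures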; details: S. cerevisiae rad50 mutant strain, active compounds read high
How it was run: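 Read-out is yeast growth inhibition relative to vehicle; cells used were the rad50EPP+ strain.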

[4] = NCI Yeast Anticancer Drug Screen. Data for the mgt1 strain (AID 153); details: S. cerevisiae mgt1 mutant growth inhibition, active compounds read high
How it was run: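 Measured: inhibition of mgt1 yeast growth by compound, normalized to vehicle-treated cultures.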

[5] = NCI Yeast Anticancer Drug Screen. Data for the rad50 strain (AID 155);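 further: 0% = growth of vehicle-only cultures of the same strain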; details: S. cerevisiae rad50 strain growth inhibition, active compounds read high
How it was run: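 Compounds were tested on a yeast strain with an engineered DNA damage repair alteration; the reported value is growth inhibition normalised to vehicle treatment.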

[6] = NCI Yeast Anticancer Drug Screen. Data for the mec2-1 strain (AID 157); details: S. cerevisiae mec2-1 strain, active compounds read high
How it was run: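 Using mec2-1 yeast: add compound, measure growth, express inhibition versus vehicle-treated cultures.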

[7] = NCI Yeast Anticancer Drug Screen. Data for the rad14 strain (AID 159);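 further: 0% = growth of vehicle-treated control cultures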; details: S. cerevisiae rad14 strain growth inhibition, active compounds read high
How it was run: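 Compound-treated yeast with a defined DNA-repair lesion; growth inhibition normalised to vehicle-treated cultures.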

[8] = NCI Yeast Anticancer Drug Screen. Data for the sgs1 mgt1 strain (AID 161);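 further: 0% = growth of cultures given vehicle only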; details: S. cerevisiae sgs1 mgt1 strain, active compounds read high
How it was run: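 Yeast cells carrying a defined DNA-repair defect were exposed to test compounds. Growth inhibition was measured relative to vehicle-treated controls.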

[9] = NCI Yeast Anticancer Drug Screen. Data for the CLN2oe strain (AID 163);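 further: 0% = growth of vehicle-only control cultures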; details: S. cerevisiae CLN2oe strain, active compounds read high
How it was run: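 Whole-cell yeast growth assay. A strain engineered for altered cell-cycle control received compound, and inhibition relative to vehicle-treated cultures was recorded.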

[10] = NCI Yeast Anticancer Drug Screen. Data for the cln2 rad14 strain (AID 165);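 further: 0% = growth equal to vehicle treated cultures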; details: S. cerevisiae cln2 rad14 strain, active compounds read high
How it was run: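 Yeast strain cln2 rad14, bearing defects in cell cycle control and DNA repair, serves as the test system; values reflect growth inhibition compared with vehicle.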

[11] = NCI Yeast Anticancer Drug Screen. Data for the bub3 strain (AID 167); details: S. cerevisiae bub3 mutant strain, active compounds read high
How it was run: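 Growth of a checkpoint-deficient yeast mutant is measured after compound exposure. Values represent inhibition relative to vehicle.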

[12] = NCI Yeast Anticancer Drug Screen. Data for the wt2 strain (AID 169);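 further: 0% = growth of vehicle-treated yeast cultures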; details: S. cerevisiae wt2 strain growth inhibition, active compounds read high
How it was run: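 Treated yeast vs. vehicle-treated yeast: growth inhibition determined.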

[13] = NCI Yeast Anticancer Drug Screen. Data for the sgs1 strain (AID 173);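 further: 0% = growth of vehicle-only control cultures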; details: S. cerevisiae sgs1 mutant, active compounds read high
How it was run: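 A genetically defined yeast mutant is incubated with the test compound, and its growth is compared to that of the same strain given vehicle.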

[14] = NCI Yeast Anticancer Drug Screen. Data for the mlh1 rad18 strain (AID 175); details: S. cerevisiae mlh1 rad18 strain growth inhibition, active compounds read high
How it was run: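 Steps: expose repair-defective yeast to compound; measure growth; express inhibition against vehicle-treated controls.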

[15] = NCI Yeast Anticancer Drug Screen. Data for the rad18 strain (AID 177); details: S. cerevisiae rad18 mutant growth inhibition, active compounds read high
How it was run: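 Measured value is growth inhibition of a yeast strain bearing a DNA repair alteration, referenced to vehicle-treated cells.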

[16] = at 5.0 µM (retest, dose inferred, filed as 0.5)
[17] = at 50.0 µM (retest, dose inferred, filed as 5.0)

Measured: growth inhibition

CC(CC/C(=N/O)c1ccccc1)(CC/C(=N\O)c1ccccc1)[N+](=O)[O-] (stereo unspecified)
active: [1]; at 100.0 µM 74% | [5]; at 100.0 µM 74% | [6]; at 50.0 µM 96.5% | [9]; at 100.0 µM 71% | [10]; at 50.0 µM 91.7% | [11]; at 50.0 µM 90.8% | [14]; at 50.0 µM 96.8% | [15]; at 100.0 µM 84%
inactive: [1]; at 1.2 µM 1% | [1]; at 3.7 µM 2% | [1]; at 11.0 µM -4% | [1]; at 33.0 µM 4% | [2]; at 1.2 µM -1% | [2]; at 3.7 µM -5% | [2]; at 11.0 µM -7% | [2]; at 33.0 µM 0% | [2]; at 100.0 µM 26% | [3]; at 1.2 µM -3% | [3]; at 3.7 µM 2% | [3]; at 11.0 µM -1% | [3]; at 33.0 µM 2% | [3]; at 100.0 µM 0% | [4]; at 1.2 µM -5% | [4]; at 3.7 µM -3% | [4]; at 11.0 µM -4% | [4]; at 33.0 µM -5% | [4]; at 100.0 µM 57% | [5]; at 1.2 µM 5% | [5]; at 3.7 µM 3% | [5]; [16] 4% | [5]; at 11.0 µM -1% | [5]; at 33.0 µM 4% | [5]; [17] 66% | [5]; at 50.0 µM 11.4% | [6]; at 1.2 µM -3% | [6]; at 3.7 µM -3% | [6]; [16] -11% | [6]; at 11.0 µM -5% | [6]; at 33.0 µM -5% | [6]; [17] 21% | [6]; at 100.0 µM 56% | [7]; at 1.2 µM -2% | [7]; at 3.7 µM 1% | [7]; at 11.0 µM -5% | [7]; at 33.0 µM -3% | [7]; at 100.0 µM 65% | [8]; [16] 0% | [8]; [17] 53% | [8]; at 50.0 µM 37% | [9]; at 1.2 µM -7% | [9]; at 3.7 µM -11% | [9]; at 11.0 µM -13% | [9]; at 33.0 µM -12% | [10]; [16] 2% | [10]; [17] 39% | [11]; at 1.2 µM -6% | [11]; at 3.7 µM -5% | [11]; [16] 8% | [11]; at 11.0 µM -9% | [11]; at 33.0 µM -9% | [11]; [17] 6% | [11]; at 100.0 µM 52% | [12]; at 1.2 µM -10% | [12]; at 3.7 µM -11% | [12]; at 11.0 µM -16% | [12]; at 33.0 µM -10% | [12]; at 100.0 µM 20% | [13]; at 1.2 µM -13% | [13]; at 3.7 µM 0% | [13]; at 11.0 µM -11% | [13]; at 33.0 µM -11% | [13]; at 100.0 µM 55% | [14]; [16] 5% | [14]; [17] 46% | [15]; at 1.2 µM 0% | [15]; at 3.7 µM -4% | [15]; at 11.0 µM -6% | [15]; at 33.0 µM 0%

CS(=O)(=O)O.[Ag]
inactive: [4]; at 1.2 µM 65% | [6]; at 1.2 µM 67% | [7]; at 1.2 µM 59% | [8]; [16] -25% | [9]; at 1.2 µM 62% | [10]; [16] 55% | [11]; [16] 4% | [12]; at 1.2 µM 27% | [14]; at 50.0 µM 43.8%
active: [1]; at 1.2 µM 72% | [1]; at 3.7 µM 99% | [1]; at 11.0 µM 99% | [1]; at 33.0 µM 99% | [1]; at 100.0 µM 98% | [2]; at 1.2 µM 77% | [2]; at 3.7 µM 99% | [2]; at 11.0 µM 99% | [2]; at 33.0 µM 99% | [2]; at 100.0 µM 98% | [3]; at 1.2 µM 92% | [3]; at 3.7 µM 99% | [3]; at 11.0 µM 100% | [3]; at 33.0 µM 99% | [3]; at 100.0 µM 98% | [4]; at 3.7 µM 99% | [4]; at 11.0 µM 99% | [4]; at 33.0 µM 99% | [4]; at 100.0 µM 98% | [5]; at 1.2 µM 71% | [5]; at 3.7 µM 99% | [5]; [16] 100% | [5]; at 11.0 µM 99% | [5]; at 33.0 µM 99% | [5]; [17] 100% | [5]; at 50.0 µM 91.5% | [5]; at 100.0 µM 98% | [6]; at 3.7 µM 99% | [6]; [16] 100% | [6]; at 11.0 µM 100% | [6]; at 33.0 µM 99% | [6]; [17] 98% | [6]; at 50.0 µM 92.5% | [6]; at 100.0 µM 98% | [7]; at 3.7 µM 99% | [7]; at 11.0 µM 98% | [7]; at 33.0 µM 98% | [7]; at 100.0 µM 97% | [8]; [17] 99% | [8]; at 50.0 µM 93.5% | [9]; at 3.7 µM 99% | [9]; at 11.0 µM 98% | [9]; at 33.0 µM 99% | [9]; at 100.0 µM 98% | [10]; [17] 98% | [10]; at 50.0 µM 92.2% | [11]; at 1.2 µM 80% | [11]; at 3.7 µM 98% | [11]; at 11.0 µM 99% | [11]; at 33.0 µM 96% | [11]; [17] 98% | [11]; at 50.0 µM 92% | [11]; at 100.0 µM 97% | [12]; at 3.7 µM 99% | [12]; at 11.0 µM 98% | [12]; at 33.0 µM 99% | [12]; at 100.0 µM 98% | [13]; at 1.2 µM 89% | [13]; at 3.7 µM 100% | [13]; at 11.0 µM 100% | [13]; at 33.0 µM 100% | [13]; at 100.0 µM 98% | [14]; [16] 100% | [14]; [17] 100% | [15]; at 1.2 µM 76% | [15]; at 3.7 µM 100% | [15]; at 11.0 µM 99% | [15]; at 33.0 µM 99% | [15]; at 100.0 µM 98%

CC(=O)NC(c1nc2cc(C)c(C)cc2[nH]1)c1nc2cc(C)c(C)cc2[nH]1
inactive: [1]; at 1.2 µM 0% | [1]; at 3.7 µM -2% | [1]; at 11.0 µM 5% | [1]; at 33.0 µM 28% | [1]; at 100.0 µM 62% | [2]; at 1.2 µM -20% | [2]; at 3.7 µM -28% | [2]; at 11.0 µM -14% | [2]; at 33.0 µM 16% | [2]; at 100.0 µM 62% | [3]; at 1.2 µM -1% | [3]; at 3.7 µM 7% | [3]; at 11.0 µM 1% | [3]; at 33.0 µM 19% | [3]; at 100.0 µM 47% | [4]; at 1.2 µM 11% | [4]; at 3.7 µM 19% | [4]; at 11.0 µM 31% | [4]; at 33.0 µM 59% | [5]; at 1.2 µM 13% | [5]; at 3.7 µM 4% | [5]; [16] 29% | [5]; at 11.0 µM 15% | [5]; at 33.0 µM 39% | [5]; at 50.0 µM 61.3% | [5]; at 100.0 µM 67% | [6]; at 1.2 µM 11% | [6]; at 3.7 µM 15%
active: [4]; at 100.0 µM 80% | [5]; [17] 94%
